# Laboratory results as given in PubChem BioAssay (Tox21).
# Values joined by “and” are separate entries in the source; they are usually repeats but may differ in a detail not shown here. Equal entries are not always repeated. Results filed as inconclusive are left out. Entries that show only a call come without a potency. Where a structure was tested more than once in an assay, its records may differ in their call. Active and inactive are the calls of the source. Unless noted, calls follow the shape of the dose curve; as a rule, active = well fitted curve in the direction sought with a large enough effect in the repeat runs; inconclusive = weak or mixed curves; inactive = no such curve, though single readings can be large; an effect the other way counts as inactive or inconclusive.
# Experiments:
# [1] = qHTS assay to test for compound auto fluorescence at 535 nm (green) in HEK293 cells (AID 720680)
# [2] = qHTS assay to test for compound auto fluorescence at 460 nm (blue) in HEK293 cell free culture (AID 720681)
# How it was run: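 Compounds were added to cell-free DMEM with 10% FBS and fluorescence read directly. The blue channel used 405 nm excitation and 460 nm emission, with triamterene as the reference fluorophore.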
# [3] = qHTS assay to test for compound auto fluorescence at 535 nm (green) in HEK293 cell free culture (AID 720682)
# How it was run: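 Fluorescein serves as the green reference fluorophore; each compound's intrinsic emission at 535 nm (excitation 485 nm) is reported as an equivalent amount of that dye, measured in serum-containing DMEM without cells.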
# [4] = qHTS assay to test for compound auto fluorescence at 590 nm (red) in HEK293 cell free culture (AID 720683)
# How it was run: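 Cell-free wells of DMEM with 10% FBS received compound, and intrinsic fluorescence was read at excitation/emission 540/590 nm. Values expressed as equivalence to Rose Bengal sodium.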
# [5] = qHTS assay to test for compound auto fluorescence at 590 nm (red) in HepG2 cell free culture (AID 720684)
# How it was run: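 Compound was pinned into wells holding MEM with 10% FBS and no cells, and red fluorescence was read at Ex/Em 540/590 nm. Signal is expressed as auto fluorescence equivalency relative to Rose Bengal sodium.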
# [6] = qHTS assay to test for compound auto fluorescence at 460 nm (blue) in HepG2 cell free culture (AID 720685)
# How it was run: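 Compound (23 nL) or DMSO pinned into cell-free MEM with 10% FBS; blue fluorescence read at 405/460 nm excitation/emission, expressed as auto-fluorescence equivalency to triamterene.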
# [7] = qHTS assay to test for compound auto fluorescence at 535 nm (green) in HepG2 cell free culture (AID 720686)
# [8] = qHTS assay to test for compound auto fluorescence at 460 nm (blue) in HepG2 cells (AID 720687)
# How it was run: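 HepG2 cells in MEM with 10% FBS, attached overnight at 37 C, were exposed to compound or DMSO for 1 hr at 37 C, 5% CO2. Blue fluorescence was read at 405/460 nm, with triamterene as reference fluorophore.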
# [9] = biological target: Glucocorticoid receptor (Homo sapiens) (UniProt P04150); experiment: qHTS assay to identify small molecule agonists of the glucocorticoid receptor (GR) signaling pathway (AID 720691; active = well fitted activation curve with a large enough effect in the signal ratio in the repeat runs, not every such curve was filed as active; the % refers to the signal ratio)
# How it was run: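 Fluorescence intensity from LiveBLAzer B/G FRET substrate (2 h, room temperature) reports beta-lactamase expression driven by the glucocorticoid response element in GR-bla HeLa cells after 18 h compound exposure at 37 C.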
# [10] = biological target: Glucocorticoid receptor (Homo sapiens) (UniProt P04150); experiment: qHTS assay to identify small molecule antagonists of the glucocorticoid receptor (GR) signaling pathway (AID 720692; active = well fitted inhibition curve with a large enough effect in the signal ratio in the repeat runs, not every such curve was filed as active; the % refers to the signal ratio)
# How it was run: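 HeLa GR-bla cells; cmpd + dex 5 nM final, 18 h 37 C; LiveBLAzer B/G FRET substrate 2 h RT; fluorescence intensity read. Antagonist mode, qHTS.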
# [11] = qHTS assay to identify small molecule antagonists of the glucocorticoid receptor (GR) signaling pathway - cell viability counter screen (AID 720693); also: nearly all actives have a fitted effect of over 55% in size
# [12] = qHTS assay for identifying genotoxic compounds that show differential cytotoxicity against isogenic chicken DT40 cell lines with known DNA damage response pathways - wild type cell line (AID 743012); also: nearly all actives have a fitted effect of over 60% in size; also: potency is read from the fitted curve at half-maximal effect
# How it was run: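 Wild type DT40, 300 cells/well, ~0.5 h settle at 37 C/5% CO2; compounds in DMSO added by pintool; 40 h at 37 C/5% CO2; CellTiter-Glo, 30 min RT; luminescence.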
# [13] = qHTS assay for identifying genotoxic compounds that show differential cytotoxicity against isogenic chicken DT40 cell lines with known DNA damage response pathways - Rev3 mutant cell line (AID 743014); also: nearly all actives have a fitted effect of over 55% in size; also: potency is read from the fitted curve at half-maximal effect
# [14] = qHTS assay for identifying genotoxic compounds that show differential cytotoxicity against isogenic chicken DT40 cell lines with known DNA damage response pathways - Rad54/Ku70 mutant cell line (AID 743015); also: nearly all actives have a fitted effect of over 60% in size; also: potency is read from the fitted curve at half-maximal effect
# [15] = qHTS assay to identify small molecule antagonists of the androgen receptor (AR) signaling pathway - cell viability counter screen (AID 743033; also: nearly all actives have a fitted effect of over 45% in size; also: potency is read from the fitted curve at half-maximal effect)
# [16] = qHTS assay to identify small molecule antagonists of the androgen receptor (AR) signaling pathway using the MDA cell line - cell viability counter screen (AID 743041; also: nearly all actives have a fitted effect of over 45% in size)
# How it was run: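 MDA-kb2 AR-luc cells (MMTV-luciferase, AR/GR responsive) treated with compounds plus R1881 agonist for 16 h at 37C. CellTiter-Fluor added at 15.5 h; fluorescence read after 30 min in the same wells.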
# [17] = biological target: Androgen receptor (Homo sapiens) (UniProt P10275); experiment: qHTS assay to identify small molecule antagonists of the androgen receptor (AR) signaling pathway (AID 743035; active = well fitted inhibition curve with a large enough effect in the signal ratio in the repeat runs, not every such curve was filed as active; the % refers to the signal ratio)
# How it was run: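 Fluorescence from a beta-lactamase FRET substrate (LiveBLAzer B/G, 2 h, room temperature) measured inhibition of R1881-stimulated signaling in GeneBLAzer AR-UAS-bla HEK293 cells exposed to compound for 16 h at 37C.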
# [18] = biological target: Androgen receptor (Homo sapiens) (UniProt P10275); experiment: qHTS assay to identify small molecule agonists of the androgen receptor (AR) signaling pathway (AID 743036; active = well fitted activation curve with a large enough effect in the signal ratio in the repeat runs, with a control signal flat, not every such curve was filed as active; the % refers to the signal ratio)
# How it was run: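 Fluorescence from a beta-lactamase FRET substrate served as read-out in AR-UAS-bla GripTite HEK293 cells. Cells were treated with DMSO-dissolved compounds for 16 h at 37C, then with LiveBLAzer B/G substrate for 2 h at room temperature.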
# [19] = biological target: Androgen receptor (Homo sapiens) (UniProt P10275); experiment: qHTS assay to identify small molecule agonists of the androgen receptor (AR) signaling pathway using the MDA cell line (AID 743040; also: nearly all actives have a fitted effect of over 20% in size)
# How it was run: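 MDA-kb2 breast carcinoma cells carrying MMTV-luciferase (responsive to AR and GR), plated 5 h then treated 16 h with compounds at 37C, 0% CO2. Read-out was ONE-Glo luminescence after 30 min at room temperature.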
# [20] = biological target: Androgen receptor (Homo sapiens) (UniProt P10275); experiment: qHTS assay to identify small molecule antagonists of the androgen receptor (AR) signaling pathway using the MDA cell line (AID 743042; also: nearly all actives have a fitted effect of over 55% in size)
# How it was run: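 MDA-kb2 breast carcinoma cells carrying MMTV-luciferase (AR/GR responsive) were co-treated with compounds and the agonist R1881 for 16 h at 37C. Inhibition read as ONE-Glo luminescence; CellTiter-Fluor fluorescence measured in parallel for cytotoxicity.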
# Sequence of Glucocorticoid receptor (Homo sapiens) (P04150 whole entry, looked up): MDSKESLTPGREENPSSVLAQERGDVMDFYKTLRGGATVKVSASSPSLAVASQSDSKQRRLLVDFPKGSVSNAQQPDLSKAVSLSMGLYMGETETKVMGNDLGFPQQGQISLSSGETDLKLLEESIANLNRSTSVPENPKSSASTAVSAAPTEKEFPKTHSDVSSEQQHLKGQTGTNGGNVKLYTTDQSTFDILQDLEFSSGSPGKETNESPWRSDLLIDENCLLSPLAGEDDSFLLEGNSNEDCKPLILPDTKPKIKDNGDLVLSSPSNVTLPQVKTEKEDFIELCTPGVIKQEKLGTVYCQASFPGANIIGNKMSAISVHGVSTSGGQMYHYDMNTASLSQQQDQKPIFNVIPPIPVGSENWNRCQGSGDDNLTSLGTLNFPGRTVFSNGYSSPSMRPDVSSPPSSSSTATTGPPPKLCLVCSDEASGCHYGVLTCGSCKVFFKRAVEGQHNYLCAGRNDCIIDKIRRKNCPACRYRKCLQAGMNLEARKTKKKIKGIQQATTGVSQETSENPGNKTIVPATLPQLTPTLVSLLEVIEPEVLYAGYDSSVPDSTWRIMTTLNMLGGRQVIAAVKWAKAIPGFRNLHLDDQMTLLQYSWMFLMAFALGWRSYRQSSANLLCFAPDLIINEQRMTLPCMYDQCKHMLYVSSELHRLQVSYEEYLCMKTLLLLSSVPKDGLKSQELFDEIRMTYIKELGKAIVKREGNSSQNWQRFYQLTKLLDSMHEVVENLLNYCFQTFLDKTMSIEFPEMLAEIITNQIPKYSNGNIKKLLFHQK
# Sequence of Androgen receptor (Homo sapiens) (P10275 whole entry, looked up): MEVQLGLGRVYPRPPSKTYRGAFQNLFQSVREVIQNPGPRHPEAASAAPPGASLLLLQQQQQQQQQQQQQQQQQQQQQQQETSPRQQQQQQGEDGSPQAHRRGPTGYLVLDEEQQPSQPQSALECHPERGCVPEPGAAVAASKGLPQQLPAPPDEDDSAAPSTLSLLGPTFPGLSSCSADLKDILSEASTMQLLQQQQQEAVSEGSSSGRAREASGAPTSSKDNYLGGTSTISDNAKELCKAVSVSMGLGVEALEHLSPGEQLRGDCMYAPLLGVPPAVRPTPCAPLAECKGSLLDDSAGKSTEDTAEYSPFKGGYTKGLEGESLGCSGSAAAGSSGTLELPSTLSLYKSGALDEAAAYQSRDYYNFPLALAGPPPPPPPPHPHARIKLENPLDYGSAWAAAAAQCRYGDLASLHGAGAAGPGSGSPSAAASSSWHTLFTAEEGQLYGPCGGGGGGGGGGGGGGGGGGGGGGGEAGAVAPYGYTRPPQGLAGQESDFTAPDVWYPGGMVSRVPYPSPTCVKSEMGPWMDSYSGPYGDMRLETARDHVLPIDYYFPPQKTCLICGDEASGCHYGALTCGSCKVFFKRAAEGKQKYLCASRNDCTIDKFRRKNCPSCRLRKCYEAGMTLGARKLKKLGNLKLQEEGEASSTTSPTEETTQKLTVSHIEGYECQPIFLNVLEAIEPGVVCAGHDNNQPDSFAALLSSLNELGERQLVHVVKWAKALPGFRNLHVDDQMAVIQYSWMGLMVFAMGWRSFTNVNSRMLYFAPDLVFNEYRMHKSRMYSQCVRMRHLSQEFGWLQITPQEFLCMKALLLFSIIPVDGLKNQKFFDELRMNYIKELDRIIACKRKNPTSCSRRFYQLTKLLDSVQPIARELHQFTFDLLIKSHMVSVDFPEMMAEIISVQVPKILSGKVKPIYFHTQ
Compound,outcome [1],outcome [2],outcome [3],outcome [4],outcome [5],outcome [6],outcome [7],outcome [8],outcome [9],Potency [10],Potency [11],Potency [12],Potency [13],Potency [14],Potency [15],Potency [16],outcome [17],outcome [18],outcome [19],Potency [20]
CCNc1nc(Cl)nc(NCC)n1,inactive,inactive,inactive,inactive,inactive,inactive,inactive,inactive,inactive,inactive,inactive,inactive,inactive,inactive,inactive,inactive,,,,
Cc1cc(Cl)ccc1OCC(=O)O,inactive,inactive,inactive,inactive,inactive,inactive,inactive,inactive,inactive,inactive,inactive,inactive,inactive,inactive,inactive,,inactive,inactive,inactive,inactive
CNC,inactive,inactive,inactive,inactive,inactive,inactive,inactive,inactive,inactive,inactive,inactive,,,,inactive,,,,,
Nc1ccccc1,inactive,inactive,inactive,inactive,inactive,inactive,inactive,inactive,inactive,inactive,inactive,inactive,inactive,inactive,inactive,inactive,,,,
CCCCCCCCCCCCOS(=O)(=O)O,inactive,inactive,inactive,inactive,inactive,inactive,inactive,inactive,inactive,inactive,inactive,inactive,inactive,inactive,inactive,,,,,
Cc1cc(Cl)ccc1N,inactive,inactive,inactive,inactive,inactive,inactive,inactive,inactive,inactive,inactive,inactive,inactive,inactive,inactive,inactive,inactive,,,,
COc1ccc(N)cc1,inactive,inactive,inactive,inactive,inactive,inactive,inactive,inactive,inactive,inactive,inactive,inactive,60.6 µM (active) and 45.4 µM (active),53.5 µM (active) and 60.6 µM (active) and inactive,inactive,,,,,
CC[N+](CC)(CC)CC,inactive,inactive,inactive,inactive,inactive,inactive,inactive,inactive,inactive,inactive,inactive,inactive,inactive,inactive,inactive,,,,,
Nc1ccc(Cl)cc1,inactive,inactive,inactive,inactive,inactive,inactive,inactive,inactive,inactive,inactive,inactive,inactive,inactive,inactive,inactive,inactive,,,,
C1CCC(NC2CCCCC2)CC1,inactive,inactive,inactive,inactive,inactive,inactive,inactive,inactive,inactive,inactive,inactive,inactive,inactive,inactive,inactive,,,,,
O=[N+]([O-])c1ccccc1O,inactive,inactive,inactive,inactive,inactive,inactive,inactive,inactive,inactive,inactive,inactive,inactive,inactive,inactive,inactive,,,,,
N#CS,inactive,inactive,inactive,inactive,inactive,inactive,inactive,inactive,inactive,inactive,inactive,inactive,inactive,inactive,inactive,,,,,
Nc1ccc(-c2ccc(N)cc2)cc1,inactive,inactive,inactive,inactive,inactive,inactive,inactive,inactive,inactive,inactive,inactive,,61.1 µM (active),,inactive,,,,,
CCCCCCCCCCCCn1cc[n+](C)c1,inactive,inactive,inactive,inactive,inactive,inactive,inactive,inactive,inactive,inactive,,,,,,,,,,
CCC(=O)C(CC(C)N(C)C)(c1ccccc1)c1ccccc1 (centres undefined),inactive,inactive,inactive,inactive,inactive,inactive,inactive,inactive,inactive,inactive,inactive,24.4 µM (active) and 41.5 µM (active),48.8 µM (active) and 60.7 µM (active) and 46.6 µM (active),43.5 µM (active) and 41.5 µM (active),inactive,,inactive,inactive,inactive,inactive
O=c1[nH]c(=O)n(Cl)c(=O)n1Cl,inactive,inactive,inactive,inactive,inactive,inactive,inactive,inactive,inactive,inactive,inactive,inactive,inactive,inactive,inactive,inactive,,,,
CCCn1cc[n+](C)c1,inactive,inactive,inactive,inactive,inactive,inactive,inactive,inactive,inactive,inactive,inactive,inactive,inactive,inactive,inactive,,,,,
O=C(O)COc1ccc(Cl)cc1Cl,inactive,inactive,inactive,inactive,inactive,inactive,inactive,inactive,inactive,inactive,inactive,inactive,inactive,inactive,inactive,,,,,
O=c1nc(O)n(Cl)c(=O)n1Cl,inactive,inactive,inactive,inactive,inactive,inactive,inactive,inactive,inactive,inactive,inactive,inactive,inactive,inactive,inactive,inactive,,,,
CC[N+]1(C)CCCC1,inactive,inactive,inactive,inactive,inactive,inactive,inactive,inactive,inactive,inactive,inactive,inactive and 971 nM (active),inactive and 612 nM (active),inactive and 771 nM (active),inactive,inactive,,,,
C=CCOC(Cn1ccnc1)c1ccc(Cl)cc1Cl (centres undefined),inactive,inactive,inactive,inactive,inactive,inactive,inactive,inactive,inactive,inactive,inactive,11.9 µM (active) and 48.7 µM (active) and 13.7 µM (active),21.1 µM (active) and 27.4 µM (active) and 12.2 µM (active),21.1 µM (active) and 43.4 µM (active) and 13.7 µM (active),inactive and 49.1 µM (active),inactive,,,,
C[N+](C)(C)Cc1ccccc1,inactive,inactive,inactive,inactive,inactive,inactive,inactive,inactive,inactive,inactive,inactive,inactive,inactive,inactive,inactive,,,,,
OCCOc1ccccc1,inactive,inactive,inactive,inactive,inactive,inactive,inactive,inactive,inactive,inactive,inactive,inactive,inactive,inactive,inactive,,,,,
O=C(O)C(Cl)Cl,inactive,inactive,inactive,inactive,inactive,inactive,inactive,inactive,inactive,inactive,inactive,inactive,inactive,inactive,inactive,inactive,,,,
CC(Cl)(Cl)C(=O)O,inactive,inactive,inactive,inactive,inactive,inactive,inactive,inactive,inactive,inactive,inactive,inactive,inactive,inactive,inactive,,,,,
CCCCCCCCCCCCCCCCn1cc[n+](C)c1,inactive,inactive,inactive,inactive,inactive,inactive,inactive,inactive,inactive,inactive,,,,,,,,,,
COP(=O)(OC)C(O)C(Cl)(Cl)Cl (centres undefined),inactive,inactive,inactive,inactive,inactive,inactive,inactive,inactive,inactive,inactive,inactive,inactive,inactive,inactive,inactive,,,,,
O=C(O)c1nc(Cl)ccc1Cl,inactive,inactive,inactive,inactive,inactive,inactive,inactive,inactive,inactive,inactive,inactive,inactive,inactive,inactive,inactive,,,,,
O=P1(N(CCCl)CCCl)NCCCO1 (centres undefined),inactive,inactive,inactive,inactive,inactive,inactive,inactive,inactive,inactive,inactive,inactive,inactive,inactive,inactive,inactive,inactive,,,,
CCCC[n+]1cccc(C)c1,inactive,inactive,inactive,inactive,inactive,inactive,inactive,inactive,inactive,inactive,inactive,inactive,inactive,inactive,inactive,inactive,,,,
